Data taken from PubChem BioAssay (NCI).
Compounds without any hit were thinned out: in the full panel of roughly 83,000, 20% have a hit.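 Interpretation: 100, growth as untreated; towards 0, rising growth inhibition; 0, no net growth; 0 to -100, cell death. Compounds scoring below 10 were considered active.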 Values without a mark were called inactive. Activity calls are given as the source filed them.

Experiments:
Assay in all cases: NCI-60 one-dose screen, 48 h (100 = growth as untreated, 0 = no growth, -100 = all killed)
Conditions in all cases: 10 µM
[1] = test system: T-47D breast
[2] = test system: BT-549 breast
[3] = test system: MDA-MB-435 melanoma
[4] = test system: SW-620 colon
[5] = test system: MCF7 breast
[6] = test system: HCT-116 colon
[7] = test system: HCC-2998 colon
[8] = test system: KM12 colon

Structure (SMILES): C[C@H]1[C@H](OC(=O)CCC(=O)O)O[C@@H]2O[C@]3(C)CC[C@H]4[C@H](C)CC[C@@H]1[C@@]24OO3
- growth [1]: 31.3%
- growth [2]: 37.9%
- growth [3]: 9.74% (active)
- growth [4]: 30.6%
- growth [5]: 28.4%
- growth [6]: 14.1%
- growth [7]: 48.1%
- growth [8]: 27.1%

Structure (SMILES): CCN1C(=O)CC(SC2CC(=O)N(CC)C2=O)C1=O (stereo unspecified)
- growth [1]: 102%
- growth [2]: 101%
- growth [3]: 104%
- growth [4]: 108%
- growth [5]: 103%
- growth [6]: 104%
- growth [7]: 97.6%
- growth [8]: 104%

Structure (SMILES): Cn1c2ccccc2c2c3[nH][nH]c(=O)c3c3c4ccccc4[nH]c3c21
- growth [1]: 42.9%
- growth [2]: 20.5%
- growth [3]: 23.6%
- growth [4]: 20.7%
- growth [5]: 5.82% (active)
- growth [6]: -52.8% (active)
- growth [7]: 26.5%
- growth [8]: 10.7%

Structure (SMILES): Cc1ccc(NC(=S)NNC(=S)Nc2ccc(C)cc2)cc1
- growth [1]: 46.8%
- growth [2]: 71.7%
- growth [3]: -1.34% (active)
- growth [4]: 44.3%
- growth [5]: 29.3%
- growth [6]: 34.5%
- growth [7]: 68.9%
- growth [8]: 60.5%

Structure (SMILES): CNC(=O)c1cc(Oc2ccc3c(c2)sc2nc(-c4ccc(NC(=O)Nc5ccc(Cl)c(C(F)(F)F)c5)cc4)cn23)ccn1
- growth [1]: 19.4%
- growth [2]: 75.7%
- growth [3]: 91.1%
- growth [4]: 103%
- growth [5]: 82.6%
- growth [6]: 73.2%
- growth [7]: 102%
- growth [8]: 83.5%

Structure (SMILES): COC(=O)C1(O)NC(=C(C#N)C#N)C(C#N)=C1C(=O)c1ccc(OC)c(OC)c1 (stereo unspecified)
- growth [1]: 98.6%
- growth [2]: 89.1%
- growth [3]: 104%
- growth [4]: 97.9%
- growth [5]: 95.4%
- growth [6]: 90.9%
- growth [7]: 117%
- growth [8]: 105%

Structure (SMILES): COc1ccc(/C=C2\CCCC3=C2N=C2SC(C)=CN2C3c2ccc(OC)cc2)cc1 (stereo unspecified)
- growth [1]: 108%
- growth [2]: 105%
- growth [3]: 90%
- growth [4]: 99.6%
- growth [5]: 88.8%
- growth [6]: 93.4%
- growth [7]: 111%
- growth [8]: 108%

Structure (SMILES): COc1cc2ncnc(NC3CCC(O)CC3)c2cc1OC (stereo unspecified)
- growth [1]: 80.3%
- growth [2]: 92.1%
- growth [3]: 106%
- growth [4]: 101%
- growth [5]: 88.3%
- growth [6]: 91.4%
- growth [7]: 106%
- growth [8]: 95.3%

Structure (SMILES): CN1CCc2c(sc3nc4n(-c5ccc(Cl)cc5)c(=O)[nH]n4c(=O)c23)C1
- growth [1]: 87.6%
- growth [2]: 94%
- growth [3]: 103%
- growth [4]: 109%
- growth [5]: 91.7%
- growth [6]: 89.1%
- growth [7]: 102%
- growth [8]: 100%

Structure (SMILES): CS(=O)(=O)c1nccc(-c2c(-c3cccc(OCCN4CCOCC4)c3)nc3sccn23)n1
- growth [1]: 81%
- growth [2]: 108%
- growth [3]: 98.4%
- growth [4]: 97.7%
- growth [5]: 69.3%
- growth [6]: 78.4%
- growth [7]: 101%
- growth [8]: 96.6%

Structure (SMILES): COc1ccc(/C=C2\CCCC3=C2NC(N)=NC3c2ccc(OC)cc2)cc1 (stereo unspecified)
- growth [1]: 104%
- growth [2]: 112%
- growth [3]: 90.2%
- growth [4]: 95.8%
- growth [5]: 72.3%
- growth [6]: 78.6%
- growth [7]: 116%
- growth [8]: 87.2%

Structure (SMILES): CCNCC(=O)Nc1ccc(C(=O)OCC)cc1
- growth [1]: 92.9%
- growth [2]: 102%
- growth [3]: 102%
- growth [4]: 97.2%
- growth [5]: 99.6%
- growth [6]: 96%
- growth [7]: 98.7%
- growth [8]: 95.9%

Structure (SMILES): COc1ccc(-c2n[nH]nc2-c2cc(OC)c(OC)c(OC)c2)cc1
- growth [1]: 21.9%
- growth [2]: 13.6%
- growth [3]: 4.87% (active)
- growth [4]: 19.7%
- growth [5]: 19.7%
- growth [6]: 6.27% (active)
- growth [7]: 14.2%
- growth [8]: 0.0603% (active)

Structure (SMILES): COc1cc2nc(SCC(=O)Nc3cc(OC)c(OC)c(OC)c3)n(Cc3ccccc3)c(=O)c2cc1OC
- growth [1]: 73.5%
- growth [2]: 14%
- growth [3]: 76.2%
- growth [4]: 91%
- growth [5]: 82.6%
- growth [6]: 52.1%
- growth [7]: 77.2%
- growth [8]: 77.8%

Structure (SMILES): O=C(O)COc1c(Cl)cc([N+](=O)[O-])cc1Cl
- growth [1]: 108%
- growth [2]: 90%
- growth [3]: 105%
- growth [4]: 110%
- growth [5]: 94.7%
- growth [6]: 83.4%
- growth [7]: 101%
- growth [8]: 98.1%

Structure (SMILES): CC(=O)Oc1cc(OC(C)=O)c2ccccc2c1OC(C)=O
- growth [1]: 61.4%
- growth [2]: 92.4%
- growth [3]: -57.4% (active)
- growth [4]: 91.9%
- growth [5]: 56.8%
- growth [6]: 80.1%
- growth [7]: 110%
- growth [8]: 90.6%

Structure (SMILES): CCn1c2ccc(O)cc2c2c(C)c3c[n+](C)ccc3c(C)c21
- growth [1]: -6.62% (active)
- growth [2]: -13% (active)
- growth [3]: 64.9%
- growth [4]: 41.3%
- growth [5]: 16.7%
- growth [6]: 33.9%
- growth [7]: 35.1%
- growth [8]: 21.5%

Structure (SMILES): CCCCC/C=C/C/C=C/CCCCCCCC1=NC(C)(C)CN1C(C)C
- growth [1]: 16.5%
- growth [2]: 77.8%
- growth [3]: 15.9%
- growth [4]: -70.3% (active)
- growth [5]: -16.4% (active)
- growth [6]: -36.8% (active)
- growth [7]: -9.05% (active)
- growth [8]: -92% (active)

Structure (SMILES): CCN(CC)CCOC(=O)c1cc(OCc2ccccc2)c(OCc2ccccc2)c(OCc2ccccc2)c1
- growth [1]: 66.8%
- growth [2]: 86.8%
- growth [3]: 74.7%
- growth [4]: 19.7%
- growth [5]: 8.2% (active)
- growth [6]: 24%
- growth [7]: 53.8%
- growth [8]: 40.7%

Structure (SMILES): Cc1ccc(C)c(COc2cc(NC(=O)c3ccc4c(c3)OCO4)ccc2N(C)S(C)(=O)=O)c1
- growth [1]: 8.82% (active)
- growth [2]: 27.5%
- growth [3]: -15% (active)
- growth [4]: 28.7%
- growth [5]: 11.1%
- growth [6]: -34.1% (active)
- growth [7]: -41.5% (active)
- growth [8]: -10.9% (active)

Structure (SMILES): COc1ccc2nc3cc(Cl)ccc3c(Nc3cc(CN4CCCC4)c(O)c(CN4CCCC4)c3)c2n1
- growth [1]: 13.1%
- growth [2]: -37% (active)
- growth [3]: -94% (active)
- growth [4]: 7.17% (active)
- growth [5]: -11.9% (active)
- growth [6]: 6.62% (active)
- growth [7]: -31.8% (active)
- growth [8]: 11.8%

Structure (SMILES): CNC(=O)c1c(I)c(NC(C)=O)c(I)c(C(=O)O)c1I
- growth [1]: 117%
- growth [2]: 113%
- growth [3]: 103%
- growth [4]: 102%
- growth [5]: 108%
- growth [6]: 121%
- growth [7]: 106%
- growth [8]: 109%

Structure (SMILES): COc1cc2c(Nc3ccc(-c4ccc(N)cc4)cc3)ncnc2c(OC)c1OC
- growth [1]: 83%
- growth [2]: 85.5%
- growth [3]: 7.13% (active)
- growth [4]: 14.4%
- growth [5]: 36.1%
- growth [6]: 58.3%
- growth [7]: 4.99% (active)
- growth [8]: 3.42% (active)

Structure (SMILES): COc1cc2cc(Oc3ccc(NC(=O)c4cc(C(F)(F)F)cc(C(F)(F)F)c4)cc3)c(C)nc2cc1OC
- growth [1]: 86.7%
- growth [2]: 52.4%
- growth [3]: 49.1%
- growth [4]: 47.4%
- growth [5]: 29.5%
- growth [6]: 19.2%
- growth [7]: 73.9%
- growth [8]: 37.6%

Structure (SMILES): O=C(N/N=C/c1ccc([N+](=O)[O-])cc1)c1ccccc1Nc1cccc(C(F)(F)F)c1
- growth [1]: 95.1%
- growth [2]: 77.8%
- growth [3]: 103%
- growth [4]: 102%
- growth [5]: 111%
- growth [6]: 53.9%
- growth [7]: 99.5%
- growth [8]: 141%

Structure (SMILES): COc1cc(/C=C/c2cc(/C=C/c3ccc(O)c(OC)c3)nc(N)n2)ccc1O
- growth [1]: 1.57% (active)
- growth [2]: -24.4% (active)
- growth [3]: -8.12% (active)
- growth [4]: 1.86% (active)
- growth [5]: 7.59% (active)
- growth [6]: 0.331% (active)
- growth [7]: 0.932% (active)
- growth [8]: -29.3% (active)

Structure (SMILES): COc1ccc(/C=C2/SC(=S)NC2=O)c(OC)c1OC
- growth [1]: 63.2%
- growth [2]: 91.1%
- growth [3]: 78.5%
- growth [4]: 93.9%
- growth [5]: 80.4%
- growth [6]: 85.8%
- growth [7]: 82.3%
- growth [8]: 93.3%

Structure (SMILES): COc1cc2cc(Oc3ccc(NC(=O)c4ccc(Cl)c(C(F)(F)F)c4)cc3)c(C)nc2cc1OC
- growth [1]: 82.8%
- growth [2]: 20.8%
- growth [3]: 25.7%
- growth [4]: 34.2%
- growth [5]: 24.8%
- growth [6]: 8.43% (active)
- growth [7]: 41.3%
- growth [8]: 19.7%

Structure (SMILES): O=[N+]([O-])c1ccc(/C(=C/c2ccccc2)[n+]2ccccc2)cc1
- growth [1]: 112%
- growth [2]: 109%
- growth [3]: 101%
- growth [4]: 103%
- growth [5]: 98.7%
- growth [6]: 107%
- growth [7]: 126%
- growth [8]: 125%

Structure (SMILES): NS(=O)(=O)Oc1ccc(NC(=O)C2CCCCCC2)cc1
- growth [1]: 90.7%
- growth [2]: 104%
- growth [3]: 106%
- growth [4]: 106%
- growth [5]: 97.7%
- growth [6]: 105%
- growth [7]: 101%
- growth [8]: 101%

Structure (SMILES): CCOC(=O)c1cc(C(=O)c2ccc(F)cc2F)n2ccccc12
- growth [1]: 76.3%
- growth [2]: 88.5%
- growth [3]: 106%
- growth [4]: 94.5%
- growth [5]: 94.1%
- growth [6]: 92.5%
- growth [7]: 101%
- growth [8]: 96.1%

Structure (SMILES): CCOC(=O)c1sc2ncnc(Nc3ccc4c(cnn4C(=O)Nc4ccc(C)c(Cl)c4)c3)c2c1C
- growth [1]: 101%
- growth [2]: 102%
- growth [3]: 100%
- growth [4]: 102%
- growth [5]: 87.8%
- growth [6]: 88.9%
- growth [7]: 94.1%
- growth [8]: 95.4%
